PubChem BioAssay AID696 (Sanford-Burnham Center for Chemical Genomics, 2007)
About 1,200 (1.2%) of roughly 96,000 compounds were called active. Rule as the data show it: active = activation fold above about 2; inactive = the rest. Many of the other results were omitted from the sample, so actives are more common in it than they were.

Molecular target: Alkaline phosphatase, placental type (Homo sapiens) (UniProt P05187)
Test: PLAP enzyme activators, biochemical, luminescence, HTS (AID 696)
Settings: purified PLAP enzyme, luminescent substrate read-out; at 20 µM; active compounds read high

Sequence of Alkaline phosphatase, placental type (Homo sapiens) (P05187 whole entry, looked up): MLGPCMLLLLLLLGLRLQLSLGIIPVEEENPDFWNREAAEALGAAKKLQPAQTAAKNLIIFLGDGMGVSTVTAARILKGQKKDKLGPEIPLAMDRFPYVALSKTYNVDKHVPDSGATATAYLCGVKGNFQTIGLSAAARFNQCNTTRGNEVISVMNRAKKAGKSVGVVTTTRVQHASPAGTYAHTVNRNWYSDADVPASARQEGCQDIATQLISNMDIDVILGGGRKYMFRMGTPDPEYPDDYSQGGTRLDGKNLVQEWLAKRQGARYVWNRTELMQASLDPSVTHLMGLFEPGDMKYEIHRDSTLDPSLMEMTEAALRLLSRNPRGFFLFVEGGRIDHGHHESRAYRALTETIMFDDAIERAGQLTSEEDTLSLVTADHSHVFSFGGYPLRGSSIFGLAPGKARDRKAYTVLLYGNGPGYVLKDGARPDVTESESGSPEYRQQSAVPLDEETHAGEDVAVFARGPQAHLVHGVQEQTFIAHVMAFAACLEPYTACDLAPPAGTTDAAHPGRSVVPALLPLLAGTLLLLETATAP

Question: With `COc1ccc(CCNc2ncnc3nc[nH]c23)cc1OC` as the molecule, how does the activation fold read?
Answer: 1.8 (inactive)

Question: `Cc1ccc(S(=O)(=O)C(C#N)c2nc3ccccc3nc2N2CCCC2)cc1C` (stereo not given) was tested. Which activation fold did it give?
Answer: 1.4 (inactive)

Question: For `CC1CC(c2ccccc2)n2nc(NC(=O)c3cccs3)nc2N1` (stereo not given), which activation fold is on record?
Answer: 2.1 (active)

Question: With `Cc1cccc(N(CC(=O)N2CCOCC2)S(C)(=O)=O)c1` as the molecule, how does the activation fold read?
Answer: 0.8 (inactive)

Question: How did the activation fold turn out when `COc1ccccc1NC(=O)c1ccc2nc(N3C(=O)CCC3=O)sc2c1` was run?
Answer: 1.1 (inactive)

Question: With `Cc1csc(OCC(=O)Nc2ccc(C)c(C)c2)n1` as the molecule, how does the activation fold read?
Answer: 1.2 (inactive)

Question: Which activation fold does the source give for `CCN1CCN(C(c2cccnc2)c2cc(Cl)c3cccnc3c2O)CC1` (stereo not given) here?
Answer: 1.7 (inactive)

Question: How did the activation fold turn out when `CCCSc1nc2c(c(=O)[nH]c(=O)n2C)n1CCc1ccccc1` was run?
Answer: 0.9 (inactive)

Question: For `O=C(CN1CCSCC1)N/N=C/c1ccc(F)cc1F`, which activation fold is on record?
Answer: 1 (inactive)

Question: Which activation fold does the source give for `COc1ccccc1-c1n[nH]c2c1[C@H](C)CC[C@H]2C(C)C` here?
Answer: 1.4 (inactive)

Question: With `CCc1ccccc1NC(=O)CSc1nnc([C@@H](NC(=O)OC(C)(C)C)C(C)C)o1` as the molecule, how does the activation fold read?
Answer: 1.4 (inactive)

Question: With `CCn1c(Cc2cccs2)nnc1SCC(=O)c1ccc(C)cc1` as the molecule, how does the activation fold read?
Answer: 1.5 (inactive)

Question: For `COc1cc(OC)c(C(=O)NC2CCCCCC2)cc1OC`, which activation fold is on record?
Answer: 1.7 (inactive)

Question: With `COc1ccc(NC(=O)C(CC(C)C)NS(=O)(=O)c2ccc3c(c2)CCN3C(C)=O)cc1OC` (stereo not given) as the molecule, how does the activation fold read?
Answer: 0.8 (inactive)

Question: Which activation fold does the source give for `CCOC(=O)c1sc(NC(=O)CSc2nnc(-c3ccco3)o2)c(C(=O)OCC)c1C` here?
Answer: 1 (inactive)

Question: `Cc1c(CCO)c(=O)[nH]n1C(=O)c1c(F)cccc1F` was tested. Which activation fold did it give?
Answer: 0.9 (inactive)

Question: With `CCCCNc1ccc(C(=O)Nc2cccc(C)n2)cc1[N+](=O)[O-]` as the molecule, how does the activation fold read?
Answer: 0.9 (inactive)

Question: For `CCCCNC(=O)C(=O)c1ccccc1NC(C)=O`, which activation fold is on record?
Answer: 0.9 (inactive)

Question: How did the activation fold turn out when `CN1/C(=c2/s/c(=C3/C(=O)N(c4ccccc4)NC3=Nc3ccccc3)n(C)c2=O)C(C)(C)c2ccccc21` was run?
Answer: 0.7 (inactive)

Question: For `O=C(Nc1ccc(-n2ccnc2P(=O)(O)c2ccccc2)cc1)c1ccccc1Br`, which activation fold is on record?
Answer: 2.1 (active)

Question: With `CC(=O)Nc1ccc(NC(=O)CSCc2cnn(-c3ccccc3)c2-n2cccc2)cc1` as the molecule, how does the activation fold read?
Answer: 1.3 (inactive)

Question: `O=C(Nc1ccccc1)c1cccnc1Nc1ccccc1` was tested. Which activation fold did it give?
Answer: 0.8 (inactive)

Question: For `C1=C(CCNc2ncnc3c2cnn3-c2ccccc2)CCCC1`, which activation fold is on record?
Answer: 0.7 (inactive)

Question: How did the activation fold turn out when `CC1=NN(C(=O)Cc2ccc(C)cc2)C(O)(c2cccnc2)C1` (stereo not given) was run?
Answer: 2.4 (active)

Question: How did the activation fold turn out when `CC(C)(C)c1ccc(C(=O)NNC(=O)Cc2ccccc2)cc1` was run?
Answer: 2.1 (active)

Question: `CN1/C(=C\C(=O)c2oc3ccccc3c2N)C(C)(C)c2ccccc21` was tested. Which activation fold did it give?
Answer: 1 (inactive)

Question: Which activation fold does the source give for `CC1(C)CC(=O)C2=C(C1)N=C1SCCC(=O)N1C2c1ccc(C(F)(F)F)cc1` (stereo not given) here?
Answer: 1.2 (inactive)

Question: Which activation fold does the source give for `COc1ccc(Cl)cc1C(=O)NCc1cn(C)nc1C` here?
Answer: 1.1 (inactive)

Question: With `C[C@H](NC(=O)OC(C)(C)C)c1nnc(SCC(=O)Nc2ccc(Br)cc2)o1` as the molecule, how does the activation fold read?
Answer: 1.2 (inactive)

Question: Which activation fold does the source give for `Cc1cccc(NC(=O)CSc2nnc(-c3ccco3)o2)c1` here?
Answer: 2 (active)

Question: Which activation fold does the source give for `Cc1ccccc1NC(=O)c1ccccc1NS(=O)(=O)c1cccc2cccnc12` here?
Answer: 1.3 (inactive)

Question: How did the activation fold turn out when `COc1c(F)c(F)c(C(=O)O)c(Nc2ccccc2C)c1F` was run?
Answer: 1 (inactive)

Question: How did the activation fold turn out when `Cc1nn(C)cc1/C=C1\CCC/C(=C\c2cn(C)nc2C)C1=O` was run?
Answer: 1.8 (inactive)

Question: With `Cc1ccc(SC(=O)COc2ccc(C)c(C)c2)cc1` as the molecule, how does the activation fold read?
Answer: 1 (inactive)

Question: How did the activation fold turn out when `CCN(C(=O)CSc1ncn[nH]1)c1cccc2ccccc12` was run?
Answer: 2.3 (active)

Question: With `CCOc1ccc2nc(NCCNS(=O)(=O)c3ccccc3)c(C#N)cc2c1` as the molecule, how does the activation fold read?
Answer: 1 (inactive)

Question: How did the activation fold turn out when `CC(C)(O)C(=O)NN(C(=O)c1ccccc1)c1cccc(Br)c1` was run?
Answer: 0.9 (inactive)

Question: Which activation fold does the source give for `O=C(CSc1nnc(-c2ccco2)o1)NCC(=O)c1ccccc1` here?
Answer: 1.2 (inactive)

Question: For `COc1ccc(Cl)cc1NC(=O)c1oc(C)nc1C`, which activation fold is on record?
Answer: 1.4 (inactive)

Question: How did the activation fold turn out when `CC(C)c1ccc(Nc2ncccc2C#N)cc1` was run?
Answer: 0.9 (inactive)

Question: For `COc1ccc(C(C#N)N2N=C(C)CC2(C)C)cc1` (stereo not given), which activation fold is on record?
Answer: 0.9 (inactive)

Question: For `CC1=NN(C(=O)c2ccccc2Br)C(O)(c2cccnc2)C1` (stereo not given), which activation fold is on record?
Answer: 1.4 (inactive)

Question: `CC(C)(C)c1ccc(C(=O)CSc2ncn[nH]2)cc1` was tested. Which activation fold did it give?
Answer: 1.5 (inactive)

Question: Which activation fold does the source give for `CC(NC(=O)c1ccco1)C(=O)Nc1nc(-c2ccccn2)cs1` (stereo not given) here?
Answer: 2.4 (active)

Question: `O=C(CN1CCN(c2ccccn2)CC1)NC1CCCCC1` was tested. Which activation fold did it give?
Answer: 1.1 (inactive)

Question: With `Cc1ccc(-n2nc(N)c3c(=O)oc(N(C)C)nc32)cc1` as the molecule, how does the activation fold read?
Answer: 1.1 (inactive)

Question: `CCc1ccc(N(CC)c2ncnc3nc[nH]c23)cc1` was tested. Which activation fold did it give?
Answer: 2 (active)

Question: With `CCN(CC)S(=O)(=O)c1ccc2nc(COC(=O)c3n[nH]c4ccccc34)[nH]c2c1` as the molecule, how does the activation fold read?
Answer: 1.8 (inactive)

Question: Which activation fold does the source give for `Cc1noc(C)c1C(=O)N(CC(=O)NC1CCCC1)Cc1ccccc1F` here?
Answer: 1 (inactive)

Question: Which activation fold does the source give for `Cc1cccc(N2C(=O)SC(N(CC(=O)O)c3cccc(C)c3)C2=O)c1` (stereo not given) here?
Answer: 2.2 (active)

Question: For `CCOC(=O)N1CCN(C(=O)CSc2ccc(Cl)cc2)CC1`, which activation fold is on record?
Answer: 1.4 (inactive)

Question: With `O=C(CCCN1C(=O)c2cccc3cccc(c23)C1=O)N1CCN(Cc2ccc3c(c2)OCO3)CC1` as the molecule, how does the activation fold read?
Answer: 1.6 (inactive)

Question: With `O=C(COC(=O)c1n[nH]c2ccccc12)NCc1ccccc1` as the molecule, how does the activation fold read?
Answer: 2.2 (active)

Question: For `COC(=O)c1ccc(NC(=O)c2ccco2)cc1`, which activation fold is on record?
Answer: 0.8 (inactive)

Question: Which activation fold does the source give for `Cn1c(=O)[nH]c(=O)c2c1nc(N(CCO)Cc1ccccc1)n2Cc1ccccc1Cl` here?
Answer: 0.8 (inactive)

Question: Which activation fold does the source give for `O=c1cc(N2CCN(Cc3ccccc3)CC2)c(-c2ccccc2)n[nH]1` here?
Answer: 1 (inactive)

Question: Which activation fold does the source give for `Cc1ccc(NC(=O)C(C)c2cccc(C(=O)c3ccccc3)c2)cc1` (stereo not given) here?
Answer: 0.7 (inactive)

Question: `COc1ccc(C(=O)NC(=S)Nc2ccccc2N2CCN(S(C)(=O)=O)CC2)cc1OC` was tested. Which activation fold did it give?
Answer: 1 (inactive)

Question: Which activation fold does the source give for `Cc1cc(N2CCN(S(=O)(=O)c3ccc(C)c(C)c3)CC2)c2ccccc2n1` here?
Answer: 2.1 (active)

Question: Which activation fold does the source give for `COc1ccccc1NC1=NC2(CCCC2)N=C(N)N1` here?
Answer: 0.8 (inactive)

Question: With `O=C(NCc1ccco1)c1ccc(Cn2c(=O)c3sccc3n(Cc3ccc(F)cc3)c2=O)cc1` as the molecule, how does the activation fold read?
Answer: 1.3 (inactive)

Question: `COc1ccc(CC(=O)Nc2nc3n(n2)C(c2ccccc2)CC(=O)N3)cc1OC` (stereo not given) was tested. Which activation fold did it give?
Answer: 1.5 (inactive)

Question: Which activation fold does the source give for `C/C(=N\NC(=O)Cc1ccc(Cl)cc1)c1ccccn1` here?
Answer: 1.8 (inactive)

Question: How did the activation fold turn out when `CC(=O)c1sc(NC(=O)c2ccc(C)cc2)nc1C` was run?
Answer: 1.2 (inactive)

Question: With `COCCCNCC(=O)Nc1sc(C)c(C)c1C(=O)OC` as the molecule, how does the activation fold read?
Answer: 2.2 (active)
